Compound activity as filed in PubChem.
Sampled rows, rich in hits. Any-hit rate of the full collection: about 12%.
PLK1 PBD block: PLK1 (human) polo-box domain binding inhibition; P53350; Plk1 PBD binding of FITC phosphopeptide, fluorescence polarization; Potency, µM, for inactives: max response, negative = inhibition, hits mostly inhibitors; 360,000 tested, 2.8% active; AID 720504; note: series mostly up to about 57 µM; % is set by controls: 0 for no effect and ±100 for the full control effect; nearly all actives have a fitted effect of over 65% in size
Target sequence (P53350 whole entry, looked up, the tested form may be a part): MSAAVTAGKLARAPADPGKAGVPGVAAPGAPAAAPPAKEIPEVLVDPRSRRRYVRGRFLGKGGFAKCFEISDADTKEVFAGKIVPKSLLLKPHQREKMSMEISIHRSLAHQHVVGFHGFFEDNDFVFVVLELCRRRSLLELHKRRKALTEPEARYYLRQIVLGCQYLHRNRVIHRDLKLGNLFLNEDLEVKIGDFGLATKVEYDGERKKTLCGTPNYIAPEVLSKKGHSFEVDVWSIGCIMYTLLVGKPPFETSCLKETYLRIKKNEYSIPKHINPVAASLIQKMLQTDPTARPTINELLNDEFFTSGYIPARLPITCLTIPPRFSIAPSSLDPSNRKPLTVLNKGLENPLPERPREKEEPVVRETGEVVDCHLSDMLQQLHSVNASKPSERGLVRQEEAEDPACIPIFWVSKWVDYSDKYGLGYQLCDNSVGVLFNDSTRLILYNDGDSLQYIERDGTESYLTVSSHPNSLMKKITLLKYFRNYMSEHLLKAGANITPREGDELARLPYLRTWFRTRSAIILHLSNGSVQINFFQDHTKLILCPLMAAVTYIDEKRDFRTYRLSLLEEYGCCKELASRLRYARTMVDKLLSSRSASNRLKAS
G9a inh: inhibitors of human histone lysine methyltransferase G9a; Q96KQ7; G9a H3K9 monomethylation, AlphaScreen, 2 h; Potency, µM (doses to about 102 µM), without a hit: at the highest dose activity, negative = inhibition, most hits filed as inhibitors; 350,000 tested, 8.8% active; AID 504332; note: % is set by controls: 0 for no effect and ±100 for the full control effect; nearly all actives have a fitted effect of over 75% in size
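G9a (20 nM) preincubated 15 min RT with compounds, then 500 nM biotinylated H3K9 peptide and 20 uM SAM added; 2 h RT reaction. Monomethyl-H3K9 product detected by AlphaScreen with anti-H3K9me1 antibody, streptavidin donor and anti-rabbit IgG acceptor beads.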
BAZ2B block: BAZ2B (human) inhibition. Q9UIF8. AlphaScreen BAZ2B-H3K14Ac peptide displacement. Potency, µM (titrated, usually from 114 µM), for the others: at the top dose activity change, negative = inhibition, hits mostly inhibitors. 360,000 tested, 4.4% active. AID 504333; note: % is set by controls: 0 for no effect and ±100 for the full control effect; nearly all actives have a fitted effect of over 60% in size
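Multi-concentration screen (max 110 uM) measuring displacement of acetylated histone H3 peptide from BAZ2B by AlphaScreen, using 50 nM protein, 50 nM peptide and 10 ug/mL streptavidin donor plus Ni-chelate acceptor beads.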
Sfp PPTase inh: blocks B. subtilis Sfp PPTase activity. Biochemical Sfp PPTase activity, qHTS. Potency, µM, for the others: largest response in the series, negative = inhibition, actives largely listed as inhibitors. 310,000 tested, 3.5% active. AID 1490;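 note: the enzyme is Sfp with the accession as filed and its product quenches rhodamine fluorescence; 0% = enzyme reaction without inhibitor and -100% = no enzyme wells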
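After 15 min at room temperature with compound, 15 nM Sfp received 5 uM rhodamine-CoA plus 12.5 uM BHQ-2-ybbR (50 mM Hepes pH 7.6, 10 mM MgCl2). Rate came from the fluorescence difference over 30 min, ex 525/em 598 nm.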
JMJD2A Tudor: blocks the human JMJD2A Tudor domain. O75164. AlphaScreen JMJD2A-Tudor / H3K4me3 peptide binding. Potency, µM (titrated, usually from 114 µM), for the others: at the top dose activity change, negative = inhibition, most hits filed as inhibitors. 390,000 tested, 4.4% active; note: % is set by controls: 0 for no effect and ±100 for the full control effect; nearly all actives have a fitted effect of over 50% in size
HP1b binding inh: blocks HP1-beta chromodomain binding to methylated histone tails. P83916. Potency, µM (titrated, usually from 114 µM), inactives show at the highest dose activity change, negative = inhibition, actives largely listed as inhibitors. AlphaScreen HP1-beta / biotin-H3K9me3 peptide binding. 390,000 tested, 0.56% active; note: nearly all actives have a fitted effect of over 70% in size
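AlphaScreen: HP1-beta (50 nM) preformed 30 min with biotin-H3(1-18)K9me3 peptide (50 nM) in PBS pH 7.4, 0.01% Tween-20. Compound added for 30 min at RT, then streptavidin donor/nickel chelate acceptor beads (10 ug/mL) for 30 min.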
Numbers without * were called inactive; [ ] = remark or other dose. Calls come from the whole dose curve; as a rule, active = well fitted curve in the direction sought with a large enough effect; inconclusive = small, poorly fitted or top-dose-only effect, or another doubt; inactive = no such curve, though single readings can be large; an effect the other way counts as inactive or inconclusive. Potency is the fitted concentration of half-maximal effect.

What do the screens show for `C=CCN(C(=O)Cn1c(C(=O)OC)cc2oc(C)cc21)c1ccccc1`?
PLK1 PBD block: -10%; G9a inh: 45µM*; BAZ2B block: 4%; Sfp PPTase inh: inconclusive; JMJD2A Tudor: -13%; HP1b binding inh: -2%

What do the screens show for `COc1ccc2nc3cc(Cl)ccc3c(C#N)c2c1`?
PLK1 PBD block: -19%; G9a inh: 50µM*; BAZ2B block: -14%; Sfp PPTase inh: 6%; JMJD2A Tudor: -14%; HP1b binding inh: -7%

Results for CCOc1cc(C=NN=C2c3ccccc3-c3ccccc32)ccc1O ?
PLK1 PBD block: 2%; JMJD2A Tudor: 25µM*; HP1b binding inh: 50µM*

What do the screens show for `CCN(CC)S(=O)(=O)c1ccc(C(=O)NCc2ccc3[nH]c4c(c3c2)CCCC4)cc1`?
PLK1 PBD block: -4%; G9a inh: inconclusive; BAZ2B block: inconclusive; Sfp PPTase inh: 5%; JMJD2A Tudor: -28%; HP1b binding inh: -3%

What do the screens show for `CCOc1cc(OCC)cc(C(=O)Nc2cccc(C(C)=O)c2)c1`?
PLK1 PBD block: 0%; G9a inh: -48%[59 µM]; BAZ2B block: 0%; Sfp PPTase inh: -7%; JMJD2A Tudor: -17%; HP1b binding inh: 20%

How did CCCCC(=O)NC(c1ccccc1Cl)c1ccc2cccnc2c1O (stereo not given) do in these assays?
PLK1 PBD block: -6%; BAZ2B block: 9%; Sfp PPTase inh: 7%; JMJD2A Tudor: -14%; HP1b binding inh: 52%

Results for O=C(Oc1ccc(N(Cc2cccs2)C2=NS(=O)(=O)c3ccccc32)cc1)c1ccco1 ?
PLK1 PBD block: -4%; G9a inh: -3%[59 µM]; BAZ2B block: 4%; Sfp PPTase inh: 7%; JMJD2A Tudor: -12%; HP1b binding inh: 30%

Results for COc1cc(/C=N/NC(=O)C(=O)NCC2CCCO2)ccc1O (stereo not given) ?
PLK1 PBD block: -20%; G9a inh: 11%[59 µM]; BAZ2B block: 10%; Sfp PPTase inh: -3%; JMJD2A Tudor: -23%; HP1b binding inh: 50%

How did CS(=O)(=O)N1N=C(c2cccs2)CC1c1ccco1 (stereo not given) do in these assays?
PLK1 PBD block: -17%; G9a inh: 6%[12.7 µM]; BAZ2B block: inconclusive; Sfp PPTase inh: 10µM*; JMJD2A Tudor: -29%; HP1b binding inh: 16%

What do the screens show for `CC(=O)Nc1nc(COc2ccccc2)cs1`?
PLK1 PBD block: -1%; G9a inh: 0%[59 µM]; BAZ2B block: -5%; Sfp PPTase inh: 9%; JMJD2A Tudor: -5%; HP1b binding inh: 25%

How did Cc1ccnc(Nc2nc3ccccc3o2)n1 do in these assays?
PLK1 PBD block: 0%; G9a inh: inconclusive; BAZ2B block: 5%; Sfp PPTase inh: 71µM*; JMJD2A Tudor: -25%; HP1b binding inh: 27%

Results for COc1cc(C#N)ccc1OC(=O)Cc1cc(OC)c(OC)c(OC)c1 ?
PLK1 PBD block: 5%; G9a inh: inconclusive; BAZ2B block: 1%; Sfp PPTase inh: 4%; JMJD2A Tudor: 5%; HP1b binding inh: 7%

What do the screens show for `O=C(O)CNc1nc(-c2ccccc2)nc2c1oc1ccccc12`?
PLK1 PBD block: -10%; G9a inh: -35%; BAZ2B block: 0%; Sfp PPTase inh: 29%; JMJD2A Tudor: -3%[11.4 µM]; HP1b binding inh: 27%

What do the screens show for `COc1cccc(C=O)c1OCCCOc1cccc2cccnc12`?
PLK1 PBD block: -5%; BAZ2B block: -17%; Sfp PPTase inh: -6%; JMJD2A Tudor: -6%; HP1b binding inh: 40%

How did Nc1c(/C=C2\C=Nc3ccccc32)c(=O)nc2sc(CC(=O)N3CCOCC3)nn12 do in these assays?
PLK1 PBD block: 0%; G9a inh: -42%; BAZ2B block: -34%; Sfp PPTase inh: 7%; JMJD2A Tudor: 19%; HP1b binding inh: 53%

How did CO[C@H]1/C=C/O[C@@]2(C)Oc3c(C)c(O)c4c(O)c(c(/C=N/N5CCN(C)CC5)c(O)c4c3C2=O)NC(=O)/C(C)=C\C=C\[C@H](C)[C@H](O)[C@@H](C)[C@@H](O)[C@@H](C)[C@H](OC(C)=O)[C@@H]1C do in these assays?
G9a inh: 20µM*; Sfp PPTase inh: -24%

Results for COc1ccc(C2=Nn3c(nnc3-c3ccccc3OC)SC2)c(OC)c1 ?
Sfp PPTase inh: -21%; JMJD2A Tudor: -19%

How did Cc1nnc(NC(=O)C2CSC3(C)CCC(=O)N23)s1 (stereo not given) do in these assays?
PLK1 PBD block: -17%; G9a inh: 6%[0.501 µM]; BAZ2B block: 6%; JMJD2A Tudor: -1%; HP1b binding inh: 47%

Results for CCn1c(CN2CCOCC2)nnc1SCC(=O)Nc1ccccc1Cl ?
PLK1 PBD block: -15%; G9a inh: 7%[59 µM]; BAZ2B block: 8%; Sfp PPTase inh: 8%; JMJD2A Tudor: 15%; HP1b binding inh: 30%[57 µM]

How did COCCNC(=O)C1(C)CCN(C(=O)COc2ccc(Cl)cc2Cl)C1 (stereo not given) do in these assays?
PLK1 PBD block: -10%

How did CCOC(=O)/C(C#N)=C(C)/C=C1\Sc2ccccc2N1CC do in these assays?
PLK1 PBD block: -17%; G9a inh: -4%[59 µM]; BAZ2B block: 4%; Sfp PPTase inh: 9%; JMJD2A Tudor: -13%; HP1b binding inh: 11%

Results for CCc1cc(=O)oc2cc(OCC(=O)NCc3ccccn3)ccc12 ?
PLK1 PBD block: 27µM*; G9a inh: 13%; BAZ2B block: -17%; Sfp PPTase inh: 8%; JMJD2A Tudor: inconclusive; HP1b binding inh: -4%

What do the screens show for `O=C(Cc1ccccc1)Nc1cccc(N2CCCC2)c1`?
PLK1 PBD block: -10%; G9a inh: -2%[12.7 µM]; BAZ2B block: -37%; Sfp PPTase inh: -56%; JMJD2A Tudor: inconclusive; HP1b binding inh: -17%

How did C=CCc1cccc(C=Nc2cc(Br)ccc2O)c1O do in these assays?
PLK1 PBD block: 19%; G9a inh: 45µM*; BAZ2B block: inconclusive; Sfp PPTase inh: inconclusive; JMJD2A Tudor: inconclusive; HP1b binding inh: 9%

How did Cc1ccc(N=Nc2c(C)[nH]n(-c3ccccc3)c2=O)cc1Br do in these assays?
PLK1 PBD block: -3%; G9a inh: 3.5µM*; BAZ2B block: 13µM*; Sfp PPTase inh: -1%; JMJD2A Tudor: inconclusive; HP1b binding inh: -2%

Results for Nc1nc(CN2CCN(c3ccc(F)cc3)CC2)nc(N2CCCc3ccccc32)n1 ?
PLK1 PBD block: -4%; G9a inh: 40µM*; BAZ2B block: -64%; Sfp PPTase inh: 4%; JMJD2A Tudor: 50µM*; HP1b binding inh: -9%
